# Results as given in PMC11006913.
# Where a chain is given by its changes, count along the chain named.
# Legend:
# Assay in all cases: PBM; 200 nM protein, PBS
# Conditions in all cases: dsDNA, one strand shown
# SIX6 [1] = molecular target: T1, SIX6 (Homo sapiens, UniProt O95475 114-200, L167I)
# T1 sequence: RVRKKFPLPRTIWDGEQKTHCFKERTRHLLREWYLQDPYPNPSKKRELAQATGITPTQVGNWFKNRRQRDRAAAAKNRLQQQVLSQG
# SIX6 [2] = molecular target: T2, SIX6 (Homo sapiens, UniProt O95475 114-200, L143V)
# T2 sequence: T1 sequence with L30V, I54L
# SIX6 [3] = molecular target: T3, SIX6 (Homo sapiens, UniProt O95475 114-200, H141N)
# T3 sequence: T1 sequence with H28N, I54L
# SIX6 [4] = molecular target: T4, SIX6 (Homo sapiens, UniProt O95475 114-200, T165P)
# T4 sequence: T1 sequence with T52P, I54L
# SIX6 [5] = molecular target: T5, SIX6 (Homo sapiens, UniProt O95475 114-200, L167M)
# T5 sequence: T1 sequence with I54M
# SIX6 [6] = molecular target: T6, SIX6 (Homo sapiens, UniProt O95475 114-200, L143M)
# T6 sequence: T1 sequence with L30M, I54L
# SIX6 [7] = molecular target: T7, SIX6 (Homo sapiens, UniProt O95475 114-200, L143I)
# T7 sequence: T1 sequence with L30I, I54L
# SIX6 [8] = molecular target: T8, SIX6 (Homo sapiens, UniProt O95475 114-200, T165G)
# T8 sequence: T1 sequence with T52G, I54L
# SIX6 [9] = molecular target: T9, SIX6 (Homo sapiens, UniProt O95475 114-200, T139Q)
# T9 sequence: T1 sequence with T26Q, I54L
# SIX6 [10] = molecular target: T10, SIX6 (Homo sapiens, UniProt O95475 114-200, T165A)
# T10 sequence: T1 sequence with T52A, I54L
# SIX6 [11] = molecular target: T11, SIX6 (Homo sapiens, UniProt O95475 114-200, L167V)
# T11 sequence: T1 sequence with I54V
# SIX6 [12] = molecular target: T12, SIX6 (Homo sapiens, UniProt O95475 114-200)
# T12 sequence: T1 sequence with I54L
# SIX6 [13] = molecular target: T13, SIX6 (Homo sapiens, UniProt O95475 114-200, T165I)
# T13 sequence: T1 sequence with T52I, I54L
Sequence,binding signal (SIX6 [1]),binding signal (SIX6 [2]),binding signal (SIX6 [3]),binding signal (SIX6 [4]),binding signal (SIX6 [5]),binding signal (SIX6 [6]),binding signal (SIX6 [7]),binding signal (SIX6 [8]),binding signal (SIX6 [9]),binding signal (SIX6 [10]),binding signal (SIX6 [11]),binding signal (SIX6 [12]),binding signal (SIX6 [13])
ATATCATG,"11.1 upbm affinity estimate (log intensity, higher = more binding, comparable within an allelic series)","10.4 upbm affinity estimate (log intensity, higher = more binding, comparable within an allelic series)","11.1 upbm affinity estimate (log intensity, higher = more binding, comparable within an allelic series)","9.92 upbm affinity estimate (log intensity, higher = more binding, comparable within an allelic series)","10.8 upbm affinity estimate (log intensity, higher = more binding, comparable within an allelic series)","10.9 upbm affinity estimate (log intensity, higher = more binding, comparable within an allelic series)","10.4 upbm affinity estimate (log intensity, higher = more binding, comparable within an allelic series)","11.1 upbm affinity estimate (log intensity, higher = more binding, comparable within an allelic series)","11.2 upbm affinity estimate (log intensity, higher = more binding, comparable within an allelic series)","11 upbm affinity estimate (log intensity, higher = more binding, comparable within an allelic series)","11 upbm affinity estimate (log intensity, higher = more binding, comparable within an allelic series)","11 upbm affinity estimate (log intensity, higher = more binding, comparable within an allelic series)","11 upbm affinity estimate (log intensity, higher = more binding, comparable within an allelic series)"
CATGATCA,"10.5 upbm affinity estimate (log intensity, higher = more binding, comparable within an allelic series)","9.91 upbm affinity estimate (log intensity, higher = more binding, comparable within an allelic series)","10.3 upbm affinity estimate (log intensity, higher = more binding, comparable within an allelic series)","9.68 upbm affinity estimate (log intensity, higher = more binding, comparable within an allelic series)","10.1 upbm affinity estimate (log intensity, higher = more binding, comparable within an allelic series)","10.4 upbm affinity estimate (log intensity, higher = more binding, comparable within an allelic series)","9.97 upbm affinity estimate (log intensity, higher = more binding, comparable within an allelic series)","10.4 upbm affinity estimate (log intensity, higher = more binding, comparable within an allelic series)","10.6 upbm affinity estimate (log intensity, higher = more binding, comparable within an allelic series)","10.3 upbm affinity estimate (log intensity, higher = more binding, comparable within an allelic series)","10.4 upbm affinity estimate (log intensity, higher = more binding, comparable within an allelic series)","10.3 upbm affinity estimate (log intensity, higher = more binding, comparable within an allelic series)","10.2 upbm affinity estimate (log intensity, higher = more binding, comparable within an allelic series)"
GGCCCCAA,"8.91 upbm affinity estimate (log intensity, higher = more binding, comparable within an allelic series)","8.77 upbm affinity estimate (log intensity, higher = more binding, comparable within an allelic series)","8.92 upbm affinity estimate (log intensity, higher = more binding, comparable within an allelic series)","9.01 upbm affinity estimate (log intensity, higher = more binding, comparable within an allelic series)","8.96 upbm affinity estimate (log intensity, higher = more binding, comparable within an allelic series)","8.92 upbm affinity estimate (log intensity, higher = more binding, comparable within an allelic series)","8.81 upbm affinity estimate (log intensity, higher = more binding, comparable within an allelic series)","8.9 upbm affinity estimate (log intensity, higher = more binding, comparable within an allelic series)","9.04 upbm affinity estimate (log intensity, higher = more binding, comparable within an allelic series)","8.9 upbm affinity estimate (log intensity, higher = more binding, comparable within an allelic series)","8.9 upbm affinity estimate (log intensity, higher = more binding, comparable within an allelic series)","8.82 upbm affinity estimate (log intensity, higher = more binding, comparable within an allelic series)","8.91 upbm affinity estimate (log intensity, higher = more binding, comparable within an allelic series)"
CCGCCAGC,"9.01 upbm affinity estimate (log intensity, higher = more binding, comparable within an allelic series)","9.02 upbm affinity estimate (log intensity, higher = more binding, comparable within an allelic series)","9.07 upbm affinity estimate (log intensity, higher = more binding, comparable within an allelic series)","9.02 upbm affinity estimate (log intensity, higher = more binding, comparable within an allelic series)","9.06 upbm affinity estimate (log intensity, higher = more binding, comparable within an allelic series)","9.02 upbm affinity estimate (log intensity, higher = more binding, comparable within an allelic series)","9.03 upbm affinity estimate (log intensity, higher = more binding, comparable within an allelic series)","9.05 upbm affinity estimate (log intensity, higher = more binding, comparable within an allelic series)","9.1 upbm affinity estimate (log intensity, higher = more binding, comparable within an allelic series)","9.05 upbm affinity estimate (log intensity, higher = more binding, comparable within an allelic series)","9.06 upbm affinity estimate (log intensity, higher = more binding, comparable within an allelic series)","9.05 upbm affinity estimate (log intensity, higher = more binding, comparable within an allelic series)","9.03 upbm affinity estimate (log intensity, higher = more binding, comparable within an allelic series)"
GATCCAGA,"10.5 upbm affinity estimate (log intensity, higher = more binding, comparable within an allelic series)","10 upbm affinity estimate (log intensity, higher = more binding, comparable within an allelic series)","10.4 upbm affinity estimate (log intensity, higher = more binding, comparable within an allelic series)","9.57 upbm affinity estimate (log intensity, higher = more binding, comparable within an allelic series)","10.1 upbm affinity estimate (log intensity, higher = more binding, comparable within an allelic series)","10.3 upbm affinity estimate (log intensity, higher = more binding, comparable within an allelic series)","10.1 upbm affinity estimate (log intensity, higher = more binding, comparable within an allelic series)","10.4 upbm affinity estimate (log intensity, higher = more binding, comparable within an allelic series)","10.6 upbm affinity estimate (log intensity, higher = more binding, comparable within an allelic series)","10.4 upbm affinity estimate (log intensity, higher = more binding, comparable within an allelic series)","10.3 upbm affinity estimate (log intensity, higher = more binding, comparable within an allelic series)","10.5 upbm affinity estimate (log intensity, higher = more binding, comparable within an allelic series)","10.3 upbm affinity estimate (log intensity, higher = more binding, comparable within an allelic series)"
GCCAGTCC,"9.04 upbm affinity estimate (log intensity, higher = more binding, comparable within an allelic series)","8.92 upbm affinity estimate (log intensity, higher = more binding, comparable within an allelic series)","8.9 upbm affinity estimate (log intensity, higher = more binding, comparable within an allelic series)","9.04 upbm affinity estimate (log intensity, higher = more binding, comparable within an allelic series)","8.92 upbm affinity estimate (log intensity, higher = more binding, comparable within an allelic series)","8.89 upbm affinity estimate (log intensity, higher = more binding, comparable within an allelic series)","9.03 upbm affinity estimate (log intensity, higher = more binding, comparable within an allelic series)","9 upbm affinity estimate (log intensity, higher = more binding, comparable within an allelic series)","9.12 upbm affinity estimate (log intensity, higher = more binding, comparable within an allelic series)","8.81 upbm affinity estimate (log intensity, higher = more binding, comparable within an allelic series)","8.95 upbm affinity estimate (log intensity, higher = more binding, comparable within an allelic series)","8.9 upbm affinity estimate (log intensity, higher = more binding, comparable within an allelic series)","8.85 upbm affinity estimate (log intensity, higher = more binding, comparable within an allelic series)"
